Screens from PubChem.
RORg inh: ROR gamma (mouse) transcription inhibition. P51450. Potency, µM (top dose mostly 53.6 µM), without a hit: at the highest dose activity change, negative = inhibition, usual class: inhibitors. Drosophila S2 Gal4-RORgamma UAS-luciferase reporter, 20 h. AID 2551. hit rate 5.4% among 310,000; also: potency is read from the fitted curve at half-maximal effect; nearly all actives have a fitted effect of over 60% in size
Target sequence (P51450 whole entry, looked up, the tested form may be a part): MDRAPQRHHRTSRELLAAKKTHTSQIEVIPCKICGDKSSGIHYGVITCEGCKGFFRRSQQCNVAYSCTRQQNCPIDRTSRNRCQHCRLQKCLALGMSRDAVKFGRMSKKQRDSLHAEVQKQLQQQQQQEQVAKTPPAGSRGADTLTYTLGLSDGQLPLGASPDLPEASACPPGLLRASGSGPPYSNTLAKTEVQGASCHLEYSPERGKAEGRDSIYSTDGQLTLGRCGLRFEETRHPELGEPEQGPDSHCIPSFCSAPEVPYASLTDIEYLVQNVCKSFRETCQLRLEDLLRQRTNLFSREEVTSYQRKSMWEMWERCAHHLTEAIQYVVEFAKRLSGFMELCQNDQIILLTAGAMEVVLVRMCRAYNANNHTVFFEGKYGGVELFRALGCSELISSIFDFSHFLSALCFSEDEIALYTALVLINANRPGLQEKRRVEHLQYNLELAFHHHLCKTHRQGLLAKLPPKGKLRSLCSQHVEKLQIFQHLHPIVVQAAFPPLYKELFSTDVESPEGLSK
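ROR gamma transcriptional activity was tracked as Gal4-UAS luciferase output in stably transfected Drosophila Schneider cells, with compound added 1 hr before 700 uM copper sulfate induction and a 20 hr ambient-temperature incubation.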
TDP1 cell CPT: DT40-hTDP1 cell growth loss with CPT; chicken DT40 Tdp1-/-;hTDP1 cells + 20 nM CPT, ATP luminescence, 48 h; Potency, µM (titrated, usually from 46.2 µM), inactives show top-dose activity change, negative = growth inhibition, usual class: inhibitors; hit rate 12% among 420,000; also: potency is read from the fitted curve at half-maximal effect; nearly all actives have a fitted effect of over 55% in size
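Cell growth measured by CellTiter-Glo luminescence after a minimum 48 h, 37 C compound exposure with 20 nM CPT in Tdp1-knockout DT40 cells stably expressing hTDP1, seeded 400/well; qHTS titration format.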
TDP1 cell noCPT: qHTS for Inhibitors of human tyrosyl-DNA phosphodiesterase 1 (TDP1): qHTS in cells in absence of CPT; DT40 Tdp1-/- hTDP1 cells, no CPT, ATP luminescence, 48 h; hit rate 15% among 420,000; Potency, µM (highest dose often 46.2 µM), for inactives: at the top dose activity change, negative = growth inhibition, most hits filed as inhibitors; also: potency is read from the fitted curve at half-maximal effect; nearly all actives have a fitted effect of over 55% in size
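Luminescent ATP content (CellTiter-Glo) served as the growth readout. Knockout chicken DT40 cells expressing human TDP1 were exposed to compounds without camptothecin for a minimum 48 hr at 37 °C.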
ELG1 DNA repair: blocks ELG1-dependent DNA repair in HEK293T cells; HEK293T ELG1-luciferase reporter, luminescence, 16 h; DNA damage induced by 5-fluorouridine; Potency, µM (series often up to 46.1 µM), inactives show at the highest dose activity change, negative = inhibition, usual class: inhibitors; hit rate 2.3% among 330,000; AID 504467; also: potency is read from the fitted curve at half-maximal effect; nearly all actives have a fitted effect of over 55% in size
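Cells (2,000 per well) received 5-fluorouridine plus test compound or DMSO and were incubated 16 hr at 37 °C, 5% CO2. Luciferase activity was read by luminescence 30 min after ONE-Glo addition; signal suppression marked inhibition of damage-induced ELG1 function.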
IL1B secr inh: inhibitors of inflammasome signaling (IL-1 beta secretion); THP-1 LPS/ATP IL-1B secretion, AlphaLISA, 16 h; active compounds read low; activity change, % at 57.5 µM; hit rate 4.7% among 360,000; AID 743279; in the data active = activity change below about -50%; inconclusive = mostly about -30% to -49%
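THP-1 cells pretreated 1 hr with compounds (up to 57.5 uM final), then stimulated with LPS (250 ng/mL final) plus ATP (1.25 mM final); secreted IL-1B measured by AlphaLISA after 16 hr, decreased signal indicating inhibition.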
VP16 counter: counter-screen for ROR gamma inhibitors: Gal4-VP16 reporter. Drosophila S2 Gal4-VP16 UAS-luciferase, luminescence, 20 h. Potency, µM (series often up to 53.6 µM), inactives show at the top dose activity, negative = inhibition, hits mostly inhibitors. AID 2546. hit rate 3.5% among 310,000;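 also: Gal4-VP16 expression switched on by copper sulfate through the metallothionein promoter; potency is read from the fitted curve at half-maximal effect; nearly all actives have a fitted effect of over 50% in size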
Active calls of the source: *; ? = inconclusive; / = no result given; [ ] = dose if it differs, or a comment. Hits are enriched below; roughly 21% of the tested compounds scored in any of these assays. Unless noted, calls follow the shape of the dose curve; as a rule, active = well fitted curve in the direction sought with a large enough effect; inconclusive = small, poorly fitted or top-dose-only effect, or another doubt; inactive = no such curve, though single readings can be large; an effect the other way counts as inactive or inconclusive. % is scaled to controls: 0 for no effect and ±100 for the full control effect.

SMILES	RORg inh	TDP1 cell CPT	TDP1 cell noCPT	ELG1 DNA repair	IL1B secr inh	VP16 counter
c1nc(Nc2ccc(N3CCOCC3)cc2)c2ccsc2n1	21%	?	?	?	-10	?
CCOc1ccc(C(=O)Nc2nnc(SCc3cc(=O)n4ccccc4n3)s2)cc1	/	2%	-4%	/	/	/
CCCS(=O)(=O)c1c(S(=O)(=O)CCC)c2c(N)cccn2c1C(=O)c1ccc(OC)cc1	13%	-23%	-18%	-24%	-16	2%
CCCn1cc(S(=O)(=O)c2ccccc2)c(=O)c2cc(OC)c(OC)cc21	-3%	-5%	17%	7%	?	-12%
Cc1cc(Cl)ccc1OCCCC(=O)N1CCN(S(=O)(=O)c2ccccc2)CC1	/	?	?	?	-87*	/
COc1cc(C(=O)NCCCc2nc3ccccc3n2CC(C)C)cc(OC)c1OC	/	21µM*	?	/	/	/
COC(=O)Cn1c(=NC(=O)c2ccc3c(c2)OCCO3)sc2ccccc21	/	-3%	-11%	/	/	/
Cc1ccc(OCCOCCn2c(-c3ccc(Cl)cc3)nc3ccccc3c2=O)cc1	/	-18%	-9%	/	/	/
CC(=O)OCCNc1cc(SCc2ccco2)c2nonc2c1[N+](=O)[O-]	11µM*	?	18µM*	1%	-52*	?
c1ccc2c(NC3CCCC3)nnc(NC3CCCC3)c2c1	-1%	?	16µM*	-6%	-24	3%
CCn1c(O)c(N=NC(=O)CNc2ccc(C)cc2)c2ccccc21	?	-20%	?	-4%	?	7%
Cc1c2cnn(CC(=O)NCc3ccc(F)cc3)c(=O)c2c(C)n1Cc1cccc(Cl)c1	/	4.1µM*	4.1µM*	/	/	/
CCOC(=O)c1c(C)oc2c1c(CN1CCN(C(=O)OCC)CC1)c(O)c1ccccc12	-40%	?	21µM*	?	?	-21%
CC(=O)c1c(C)[nH]c(C(=O)N2CCN(c3ccc(F)cc3)CC2)c1C	-18%	14µM*	?	-8%	17	-8%
CNC(=S)N(CCc1c(C)[nH]c2ccc(OC)cc12)Cc1cccnc1	33%	-5%	-25%	9%	0	-2%
COc1cccc(-c2cnc3c(NC(C)=O)cc(-c4ccccc4OC)cn23)c1	/	18µM*	16µM*	/	0	/
Cc1ccc(-n2nnnc2SC(C)C(N)=O)c(C)c1 (centres undefined)	18%	-11%	-16%	1%	-17	-6%
O=C(NC1CCCCC1)C1c2ccccc2OCC(=O)N1CC(F)(F)F (centres undefined)	/	-1%	-10%	/	34	/
COC(=O)N1CCC[C@@]2(CCN(c3ccncc3)C2)C1	-8%	-22%	-21%	/	/	8%
Cc1ccc2[nH]c(=O)c(CN(Cc3ccccc3)Cc3nnnn3Cc3ccco3)cc2c1	/	8.9µM*	?	/	/	/
CCOc1ccc(/C=C/C(=O)N(CC)CC(=O)Nc2ccc3c(c2)OCCO3)cc1OC	/	-19%	-21%	-30%	-7	/
O=C(NCC1CC1(Cl)Cl)Nc1ccc(Cl)c(Cl)c1 (centres undefined)	?	?	?	?	-95*	-23%
CCCCn1c(-c2ccc([N+](=O)[O-])cc2)n[nH]c1=S	2.2µM*	-4%	-7%	6%	19	8.9µM*
O=C1CSC(=S)N1N=Cc1c[nH]c2ccc(Br)cc12	/	?	?	/	3	/
COc1ccc(CC(=O)N/N=C/c2ccc(-c3ccc(F)cc3)o2)cc1OC	0%	-22%	?	0%	?	1%
SMILES	RORg inh	TDP1 cell CPT	TDP1 cell noCPT	ELG1 DNA repair	IL1B secr inh	VP16 counter
COCCCn1cnc2c(c1=O)c1nc3ccccc3nc1n2-c1ccccc1	6%	?	-28%	0%	3	-6%
Oc1ccc(N2CCN(c3ncnc4sc(-c5ccccc5)cc34)CC2)cc1	7%	?	23µM*	?	-70*	-21%
O=[N+]([O-])c1cc([N+](=O)[O-])c2cccnc2c1Oc1ccccc1O	18µM*	2.6µM*	1.8µM*	-20%	26	?
CC(=O)C(=Cc1ccc(Cl)cc1)C(=O)c1ccccc1	/	18µM*	18µM*	/	-108*	/
CC(C)c1ccc(NC(=O)Cn2nnc(C(=O)NCc3ccc(Cl)cc3)c2N)cc1	/	-3%	0%	/	/	/
Cc1sc2ncnc(NCCN3CCOCC3)c2c1C	34%	13µM*	18µM*	18µM*	4	-12%
C=CCOc1cccc(C(=O)Nc2ncn[nH]2)c1	22µM*	-9%	1%	3%	5	?
Cc1cc(C)c2cccc(N)c2n1	0%	-5%	-5%	3%	22	2%
O=C(Nc1ccccc1-c1ccccc1)NC1CC2CCCC(C1)N2CCc1ccccc1 (centres undefined)	0%	-16%	-26%	-10%	-22	-3%
COc1ccc(Br)cc1C1Sc2ccccc2NC2=C1C(=O)c1ccccc12 (centres undefined)	/	?	13µM*	/	/	/
C=CCc1c(C)nc2nc(SCC(=O)Nc3ccccc3CC)nn2c1C	/	-30%	?	/	/	/
CC(C)C[C@H](NC(=O)[C@H](CO)NC(=O)[C@H](C)NC(=O)[C@H](CCCN=C(N)N)NC(=O)[C@H](CCCN=C(N)N)NC(=O)[C@@H](N)CC(C)C)C(=O)NCC(=O)O	-9%	/	/	/	/	2%
O=C1CCc2cc(-c3csc(-c4ccc(O)cc4)n3)ccc2N1	/	11µM*	3.2µM*	/	/	/
O=C(O)c1nn(-c2ccccc2)nc1-c1nn(-c2ccccc2)nc1C(=O)O	-12%	-7%	1%	10%	3	?
Cc1ccc2[nH]c(=O)c(CN(CCO)C(=O)N(C)C)cc2c1	/	-9%	-7%	/	0	/
Cc1ccc(-c2nnc(-c3ccc4c(c3)OCO4)o2)cc1	11%	5%	-4%	?	-6	-10%
COc1cccc(NC(=O)Cn2c(=O)n(CCC(=O)NCc3ccccc3OC)c(=O)c3ccccc32)c1	/	26µM*	?	/	/	/
CCOc1ccc(CN(C)C(=O)CNC(=O)c2ccc3ccccc3c2)cc1OC	26%	-10%	?	-3%	?	17%
